The target in assay [1] is Lysosomal acid glucosylceramidase (Homo sapiens) (UniProt P04062). Briefly: Glucocerebrosidase-p2 (AID 348; in the data active = potency below about 10 µM; also: potency is read from the fitted curve at half-maximal effect). The conditions noted are these: purified GBA, blue fluorogenic substrate, 40 min. In a few lines:
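Compounds titrated from 0.6 nM upwards against 0.2 nM enzyme in pH 5.9 citric acid/KH2PO4, taurocholate, tween-20; blue fluorogenic substrate 80 uM, 40 min room temperature, stopped and read Ex 365/Em 440 for AC50.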

The nature of assay [2]: AP1 Signaling Pathway (AID 357; active = well fitted curve in either direction with a large enough effect, not every such curve was filed as active; also: % is scaled to controls: 0 for no effect and ±100 for the full control effect). The conditions noted are these: ME-180 AP-1-bla reporter, EGF-induced, beta-lactamase ratio, 5 h; at 7.69 µM (top of the series) unless noted. In a few lines: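 Cells are seeded overnight, exposed to compound titrations and an EC50 level of EGF for 5 hours at 37 °C, then loaded with CCF4 dye for 2.5 hours. Beta-lactamase activity under the AP-1 element is read as a blue/green ratio.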

Assay [3] can be described thus: NFAT Signaling Pathway (AID 444; active = well fitted curve in either direction with a large enough effect, not every such curve was filed as active;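 also: carbachol stimulus at about its EC50 of 1 µM final; % is scaled to controls: 0 for no effect and ±100 for the full control effect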). The conditions noted are these: Jurkat NFAT-bla M1, carbachol, beta-lactamase ratio, 5 h; at 7.69 µM (top of the series) unless noted. The gist of the method:
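Jurkat cells with NFAT-driven β-lactamase reporter and co-expressed M1 receptor, stimulated with carbachol (final 1 uM, ~EC50), compound titration, 5 h at 37 °C. CCF4 loaded 1 h at RT; 460/530 nm ratio gave %activity and AC50.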

A short description of assay [4]: Stat Signaling Pathway (AID 446; active = well fitted curve in either direction with a large enough effect, not every such curve was filed as active;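 also: ME-180 cervical cancer cells given 40 pM IL-6 alongside compound; SIE-controlled beta-lactamase reporter measured as 460/530 nm FRET emission ratio; % is scaled to controls: 0 for no effect and ±100 for the full control effect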). The conditions noted are these: ME-180 SIE beta-lactamase reporter, IL-6 stimulated, 5 h; at 7.69 µM (top of the series) unless noted. The gist of the method: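 Screening format detects activators and inhibitors alike: ME-180 SIE-bla cells stimulated at 40 pM IL-6 for 5 hrs with compound, then dual-emission beta-lactamase read at 405 nm excitation.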

Assay [5] addresses Glucocorticoid receptor (Homo sapiens) (UniProt P04150). Briefly: GR-GFP Redistribution (AID 450;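 active = compounds whose dose series gives a full or clear partial fitted curve of increased nuclear translocation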; also: potency is read from the fitted curve at half-maximal effect). The conditions noted are these: U2OS GR-GFP nuclear translocation, laser cytometry, 2 h.
Assay [6] has the same target. Briefly: GR-EFC Redistribution (AID 451; calls by dose curve; also: potency is read from the fitted curve at half-maximal effect). To be noted: CHO-K1 GR-EFC translocation, beta-gal luminescence, 2 h. In a few lines: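 CHO-K1 cells expressing nuclear EA and GR-ED fragments of b-gal; compounds titrated up to 46 uM final, 2 h at 37 C. GR nuclear translocation read as complemented b-gal luminescence after 1 h RT detection.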
Assay [7] deals with Mitogen-activated protein kinase 10 (Mus musculus) (UniProt Q61831). Briefly: JNK3 AlphaScreen Assay (AID 530; active = well fitted curve in either direction with a large enough effect, not every such curve was filed as active;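 also: kinase came from lysate of stimulated human HepG2 cells; signal reports phosphorylation of biotinylated GST-cJun 1-79 at Ser73 with 10 µM ATP; % is scaled to controls: 0 for no effect and ±100 for the full control effect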). To be noted: JNK3 lysate, c-Jun phosphorylation; series mostly up to 57.1 µM. In a few lines: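 qHTS format: compounds tested as titrations against IL-1beta/TNF-alpha-activated HepG2 lysate JNK3 with biotin-GST-cJun substrate and 10 uM ATP at room temperature. Loss of anti-phospho-cJun AlphaScreen signal indicates inhibition.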

Assay [8] deals with 3',5'-cyclic-AMP phosphodiesterase 4B (Homo sapiens) (UniProt Q07343). Briefly: qHTS Assay for Inhibitors of PDE-IV (AID 607; active = well fitted activation curve with a large enough effect in the main read-out, with a control signal flat, not every such curve was filed as active; also: % of control where 0% means no effect). To be noted: HEK293 ACTOne CNG channel cells, membrane potential fluorescence; series mostly up to 22.9 µM. In a few lines:
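The readout is membrane depolarisation from a cAMP-sensing CNG channel, detected with a potential dye at ex 535/em 590. Cells were HEK293-derived (endogenous PDE-IV) at 1000 cells/well, titrated up to 22.9 uM final.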
For orientation: Quantitative high-throughput screening tests each substance at several concentrations.

Assay [9] is described as follows: qHTS Assay for Lipid Storage Modulators (AID 1519; calls by dose curve). The conditions noted are these: Drosophila S3 cells, BODIPY lipid droplet/cell ratio, laser cytometry, cells loaded with oleic acid. In a few lines: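 Cells seeded at 5,000 per well were treated with compounds over a concentration series and loaded with oleic acid (400 uM, as added). Lipid droplet fluorescence (488 nm excitation, 500-530 nm channel) was read by laser-scanning cytometry and normalized to 20 uM Triacsin C.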

Assay [10] deals with Ubiquitin carboxyl-terminal hydrolase 1 (Homo sapiens) (UniProt O94782). Briefly: Inhibitors of USP1/UAF1: Pilot qHTS (AID 504865).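 Also: rhodamine fluorescence freed from ubiquitin-rhodamine substrate followed over time; top concentration of the series differs between compounds; % is scaled to controls: 0 for no effect and ±100 for the full control effect; nearly all actives have a fitted effect of over 35% in size.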 The conditions noted are these: purified USP1/UAF1, Ub-rhodamine cleavage fluorescence; series mostly up to 54.9 µM. In a few lines:
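In 50mM HEPES pH 7.8 containing 0.5mM EDTA, 1mM TCEP, 0.1 mg/ml BSA and 0.01% Tween-20, 1nM USP1/UAF1 is exposed to compound for 15 min, then Ub-Rho (150nM final) is added and fluorescence is read over time.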

The target of assay [11] is Cytochrome P450 3A4 (Homo sapiens) (UniProt P08684). Briefly: qHTS Assay for Inhibitors and Substrates of Cytochrome P450 3A4 (AID 884). Also: % is scaled to controls: 0 for no effect and ±100 for the full control effect; nearly all actives have a fitted effect of over 50% in size. The conditions noted are these: recombinant CYP3A4, Luciferin-PPXE luminescence; series mostly up to 57.1 µM. In a few lines: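 20 nM human CYP3A4 with 25 uM Luciferin-PPXE (at KM) in 200 mM KPO4, preincubated 10 min with compound; NADPH regeneration started a 60 min RT reaction. Luciferin detected by luminescence, normalized to 57 uM ketoconazole as full inhibition.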
Sequence of Cytochrome P450 3A4 (Homo sapiens) (P08684 whole entry, looked up): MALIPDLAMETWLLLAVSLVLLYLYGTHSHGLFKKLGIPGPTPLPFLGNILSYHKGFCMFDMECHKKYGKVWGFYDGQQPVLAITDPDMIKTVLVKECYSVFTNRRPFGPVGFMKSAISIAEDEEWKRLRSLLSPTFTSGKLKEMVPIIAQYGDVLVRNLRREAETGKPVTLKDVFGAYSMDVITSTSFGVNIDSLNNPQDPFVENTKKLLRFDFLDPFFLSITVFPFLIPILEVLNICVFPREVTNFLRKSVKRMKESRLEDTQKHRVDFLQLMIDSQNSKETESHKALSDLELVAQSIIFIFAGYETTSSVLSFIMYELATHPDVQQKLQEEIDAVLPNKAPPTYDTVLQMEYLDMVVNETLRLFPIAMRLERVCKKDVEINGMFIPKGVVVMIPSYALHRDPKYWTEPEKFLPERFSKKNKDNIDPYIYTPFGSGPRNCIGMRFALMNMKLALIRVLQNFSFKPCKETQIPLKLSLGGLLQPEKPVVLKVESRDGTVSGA

A short description of assay [12]: Confirmation and Secondary Assay for Modulators of Hemoglobin Beta Chain Splicing at IVS2 654 locus (AID 910).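 Also: HeLa cells stably carrying EGFP split by mutant beta-globin IVS2-654 intron; % of control where 0% means no effect.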 The conditions noted are these: HeLa EGFP-654 splicing reporter, GFP fluorescence, 48 h; series mostly up to 38.3 µM. The gist of the method:
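HeLa cells stably expressing EGFP interrupted by β-globin IVS2-654 intron, seeded overnight in Opti-MEM/2% FCS, then treated 2 days at 37 °C. Restored splicing read as total peak GFP intensity per well by laser scanning cytometry (488 nm excitation, 500–520 nm emission); 500 nM antisense PNA as control.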

A short description of assay [13]: Confirmation and Secondary Assay for Modulators of Hemoglobin Beta Chain Splicing at IVS2 705 locus (AID 930).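 Also: HeLa cells stably expressing the EGFP-705 splicing reporter; GFP fluorescence per well restored by corrected splicing of the IVS2-705 intron in EGFP; % of control where 0% means no effect.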 To be noted: HeLa EGFP-705 splicing reporter, GFP fluorescence, 48 h; series mostly up to 38.3 µM. The gist of the method:
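First, HeLa EGFP-705 cells are seeded at 500/well in Optimem with 2% FCS and left overnight. Next, compound or DMSO is added for 2 days. Finally wells are laser-scanned and total peak GFP intensity scored.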

The target in assay [14] is Cytochrome P450 3A4 (Homo sapiens) (UniProt P08684). Briefly: qHTS Assay for Activators of Cytochrome P450 3A4 (AID 885). Also: nearly all actives have a fitted effect of over 65% in size. The conditions noted are these: recombinant CYP3A4, Luciferin-PPXE luminescence, 60 min; series mostly up to 57.1 µM. The gist of the method: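 Steps: enzyme/substrate mix dispensed; compound added, 10 min RT; NADPH regeneration solution added, 60 min RT; luciferin detection buffer stops reaction; 20 min later luminescence measured.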

The target of assay [15] is Glutathione peroxidase 1 (Homo sapiens) (UniProt P07203). Briefly: Primary qHTS Assay for Inhibitors of Recombinant Selenoprotein Glutathione Peroxidase 1 (GPX1) (AID 1845191). Also: nearly all actives have a fitted effect of over 65% in size. To be noted: recombinant GPX1, GR-coupled NADPH fluorescence, 15 min; series mostly up to 48.8 µM. The gist of the method:
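GR-coupled assay: compounds preincubated 30 min at room temperature with GPX1, then reaction started with CHP; final 10 nM GPX1, 1 mM GSH, 0.5 mM CHP, 0.5 mM NADPH, 100 nM GR, 0.01% BSA, pH 7.5 Tris buffer. NADPH fluorescence (340/450 nm) read at 0 and 15 min.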

Assay [16] has as its target Cytochrome P450 1A2 (Homo sapiens) (UniProt P05177). Briefly: p450-cyp1a2 (AID 410; calls by dose curve; also: potency is read from the fitted curve at half-maximal effect;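 as to activity change, negative = inhibition: -100% = full effect of reference inhibitor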). The conditions noted are these: recombinant CYP1A2, luciferin-ME demethylation, luminescence; series mostly up to 57 µM. The gist of the method:
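Human CYP1A2 (20nM) demethylated Luciferin-ME at its Km (100uM) in 100mM KPO4. After 10 min compound preincubation, NADPH regeneration ran the reaction 60 min at room temperature. Luciferin was read by luminescence, normalized to 57 uM furafylline.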

A short description of assay [17]: qHTS profiling for inhibitors of Plasmodium falciparum proliferation (AID 504749).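 Also: 0% = DMSO vehicle and full inhibition = artemisinin control; nearly all actives have a fitted effect of over 60% in size.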 To be noted: P. falciparum in erythrocytes, SYBR Green DNA, 72 h, at 12.8 µM (top of the series). The gist of the method: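 Readout was DNA-dye fluorescence from lysed cultures, ex 485/em 535 nm. Parasitized red cells had grown 72 h with compound; data scaled between 0.29 uM artemisinin and DMSO wells and corrected using vehicle-only plates.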

Assay [18] in a line: qHTS Assay for Identification of Small Molecule Agonists for Hypoxia Response Element Signaling Pathway (AID 914; active = well fitted activation curve with a large enough effect in the signal ratio, with a control signal flat, not every such curve was filed as active; the % refers to the signal ratio; also: potency is read from the fitted curve at half-maximal effect). To be noted: ME-180 (cervical carcinoma) HRE-bla reporter, beta-lactamase ratio, CoCl2, 17 h; activation: stronger effect = higher value. The gist of the method: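 Positive modulation of EC50 CoCl2-induced hypoxia response element signaling is measured in ME-180 cells with a beta-lactamase reporter. Compounds are titrated, incubation runs 17 hours, and %Activity derives from the blue/green ratio.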

Where [19] appears, read: measured here: cell count channel max response.
Setting [20] is: measured here: lipid channel max response.

Values joined by “and” are separate entries in the source; they are usually repeats but may differ in a detail not shown here. Equal values may be shown once. Inconclusive results are not listed. Active and inactive are the calls of the source. Unless noted, calls follow the shape of the dose curve; as a rule, active = well fitted curve in the direction sought with a large enough effect; inconclusive = small, poorly fitted or top-dose-only effect, or another doubt; inactive = no such curve, though single readings can be large; an effect the other way counts as inactive or inconclusive.

Sequence of Glucocorticoid receptor (Homo sapiens) (P04150 whole entry, looked up, the tested form may be a part): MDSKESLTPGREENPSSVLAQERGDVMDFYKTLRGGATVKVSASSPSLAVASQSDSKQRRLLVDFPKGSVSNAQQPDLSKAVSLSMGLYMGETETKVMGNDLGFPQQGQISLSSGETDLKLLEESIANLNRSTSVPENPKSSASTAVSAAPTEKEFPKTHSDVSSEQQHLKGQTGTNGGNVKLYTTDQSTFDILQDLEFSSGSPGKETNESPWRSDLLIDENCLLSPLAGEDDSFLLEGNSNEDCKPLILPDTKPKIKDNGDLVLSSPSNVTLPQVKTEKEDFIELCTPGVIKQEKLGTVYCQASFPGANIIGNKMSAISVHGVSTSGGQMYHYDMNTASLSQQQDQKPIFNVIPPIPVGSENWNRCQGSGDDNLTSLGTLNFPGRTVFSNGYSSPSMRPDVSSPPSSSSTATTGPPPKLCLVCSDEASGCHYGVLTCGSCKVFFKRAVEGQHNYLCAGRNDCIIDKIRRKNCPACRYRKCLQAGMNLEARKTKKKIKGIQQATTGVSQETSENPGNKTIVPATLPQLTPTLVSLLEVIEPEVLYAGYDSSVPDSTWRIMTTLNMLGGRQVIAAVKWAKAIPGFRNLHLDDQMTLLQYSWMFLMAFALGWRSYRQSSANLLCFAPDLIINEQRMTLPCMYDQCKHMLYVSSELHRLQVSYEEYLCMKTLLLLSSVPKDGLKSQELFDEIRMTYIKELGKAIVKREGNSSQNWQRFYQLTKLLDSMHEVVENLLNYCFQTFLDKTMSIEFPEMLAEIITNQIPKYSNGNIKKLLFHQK
Sequence of Ubiquitin carboxyl-terminal hydrolase 1 (Homo sapiens) (O94782 whole entry, looked up): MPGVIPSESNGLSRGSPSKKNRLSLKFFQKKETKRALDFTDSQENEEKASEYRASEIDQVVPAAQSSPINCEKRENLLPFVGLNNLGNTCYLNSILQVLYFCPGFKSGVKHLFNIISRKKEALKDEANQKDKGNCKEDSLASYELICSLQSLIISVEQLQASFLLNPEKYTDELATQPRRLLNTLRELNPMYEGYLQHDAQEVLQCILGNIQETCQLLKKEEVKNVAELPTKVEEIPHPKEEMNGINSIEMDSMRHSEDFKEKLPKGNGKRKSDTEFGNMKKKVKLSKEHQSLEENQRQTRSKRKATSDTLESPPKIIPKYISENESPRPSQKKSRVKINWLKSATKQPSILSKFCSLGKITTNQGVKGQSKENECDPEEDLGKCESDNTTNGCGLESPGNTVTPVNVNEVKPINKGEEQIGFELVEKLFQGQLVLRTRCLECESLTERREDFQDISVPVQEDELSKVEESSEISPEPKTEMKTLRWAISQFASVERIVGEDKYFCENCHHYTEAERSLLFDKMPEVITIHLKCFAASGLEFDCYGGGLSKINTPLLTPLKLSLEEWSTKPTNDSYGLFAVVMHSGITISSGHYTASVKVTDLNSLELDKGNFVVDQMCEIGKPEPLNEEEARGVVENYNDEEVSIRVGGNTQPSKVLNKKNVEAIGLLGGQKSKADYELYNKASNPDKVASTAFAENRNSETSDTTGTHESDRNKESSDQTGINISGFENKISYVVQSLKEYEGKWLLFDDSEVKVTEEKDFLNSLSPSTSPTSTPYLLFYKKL
Sequence of 3',5'-cyclic-AMP phosphodiesterase 4B (Homo sapiens) (Q07343 whole entry, looked up): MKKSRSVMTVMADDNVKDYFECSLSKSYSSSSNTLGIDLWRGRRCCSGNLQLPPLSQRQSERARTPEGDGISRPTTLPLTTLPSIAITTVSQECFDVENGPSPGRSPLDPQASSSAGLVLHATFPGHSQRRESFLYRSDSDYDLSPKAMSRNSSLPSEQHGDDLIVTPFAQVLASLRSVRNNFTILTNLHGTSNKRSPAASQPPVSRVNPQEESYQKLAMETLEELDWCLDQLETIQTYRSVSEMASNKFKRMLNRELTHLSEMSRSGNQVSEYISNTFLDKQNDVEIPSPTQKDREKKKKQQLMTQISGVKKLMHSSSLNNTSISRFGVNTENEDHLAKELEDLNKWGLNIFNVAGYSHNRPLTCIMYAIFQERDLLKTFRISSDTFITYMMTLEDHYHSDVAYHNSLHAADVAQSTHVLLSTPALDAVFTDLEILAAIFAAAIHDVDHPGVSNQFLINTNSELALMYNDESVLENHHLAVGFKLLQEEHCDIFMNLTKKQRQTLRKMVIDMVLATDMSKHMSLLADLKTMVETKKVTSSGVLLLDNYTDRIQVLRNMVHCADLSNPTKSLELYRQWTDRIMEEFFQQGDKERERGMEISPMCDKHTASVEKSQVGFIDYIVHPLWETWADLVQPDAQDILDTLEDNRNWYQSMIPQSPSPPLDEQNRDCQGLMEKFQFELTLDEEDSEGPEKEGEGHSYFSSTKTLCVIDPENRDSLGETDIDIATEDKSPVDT
Sequence of Lysosomal acid glucosylceramidase (Homo sapiens) (P04062 whole entry, looked up): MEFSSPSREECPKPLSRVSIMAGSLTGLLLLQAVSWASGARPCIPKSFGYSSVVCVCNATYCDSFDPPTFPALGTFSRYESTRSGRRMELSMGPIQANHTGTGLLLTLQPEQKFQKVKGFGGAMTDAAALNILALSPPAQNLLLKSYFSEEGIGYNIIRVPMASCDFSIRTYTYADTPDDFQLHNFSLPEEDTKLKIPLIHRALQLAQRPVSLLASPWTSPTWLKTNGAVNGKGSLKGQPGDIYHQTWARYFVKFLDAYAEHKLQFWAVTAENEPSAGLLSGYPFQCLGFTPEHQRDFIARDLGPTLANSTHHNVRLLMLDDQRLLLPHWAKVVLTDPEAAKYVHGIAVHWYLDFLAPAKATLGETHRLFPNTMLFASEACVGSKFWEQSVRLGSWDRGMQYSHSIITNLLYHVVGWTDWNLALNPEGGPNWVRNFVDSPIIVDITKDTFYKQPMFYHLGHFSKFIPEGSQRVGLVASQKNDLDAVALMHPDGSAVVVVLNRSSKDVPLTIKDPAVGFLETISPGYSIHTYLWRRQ
Sequence of Glutathione peroxidase 1 (Homo sapiens) (P07203 whole entry, looked up): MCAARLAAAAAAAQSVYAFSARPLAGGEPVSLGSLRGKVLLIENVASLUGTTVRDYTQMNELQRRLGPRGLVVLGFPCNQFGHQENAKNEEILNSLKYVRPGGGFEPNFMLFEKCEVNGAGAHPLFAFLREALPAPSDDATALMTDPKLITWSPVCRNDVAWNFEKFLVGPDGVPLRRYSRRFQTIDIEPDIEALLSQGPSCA
Sequence of Cytochrome P450 1A2 (Homo sapiens) (P05177 whole entry, looked up): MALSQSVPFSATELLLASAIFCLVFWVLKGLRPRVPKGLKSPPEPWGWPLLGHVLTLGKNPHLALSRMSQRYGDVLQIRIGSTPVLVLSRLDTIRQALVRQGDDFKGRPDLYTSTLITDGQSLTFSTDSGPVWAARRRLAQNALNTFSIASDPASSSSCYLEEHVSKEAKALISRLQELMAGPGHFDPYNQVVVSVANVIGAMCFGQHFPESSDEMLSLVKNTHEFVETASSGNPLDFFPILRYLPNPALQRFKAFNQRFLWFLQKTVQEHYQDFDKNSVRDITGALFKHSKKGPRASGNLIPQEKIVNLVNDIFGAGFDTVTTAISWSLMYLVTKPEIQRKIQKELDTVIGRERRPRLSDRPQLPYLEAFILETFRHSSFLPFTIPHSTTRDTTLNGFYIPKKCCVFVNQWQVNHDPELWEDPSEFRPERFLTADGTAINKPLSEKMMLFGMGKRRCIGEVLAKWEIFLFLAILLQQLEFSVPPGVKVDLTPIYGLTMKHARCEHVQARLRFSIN

Turning to `COCCn1c(=O)c(C)nc2cnc(Nc3ccccc3)nc21`, the Potency in assay [1] was > 11.4 µM (inactive); in assay [5] it was > 9.22 µM (inactive); in [6], > 46 µM (inactive). Also, the results for the activity change, negative = inhibition in [2], in assay [3] and in [9] (at 57.5 µM (top of the series)) were -18.1% (inactive), 15.1% (inactive) and -1.55% (inactive), respectively. The activity, negative = inhibition in [4] was 3.38% (inactive). Further, the Potency entry in assay [7], in [8] and in assay [10] was “inactive” in each case. Also, the max response in assay [9] (setting [19]) was -5.32%; in assay [9] (setting [20]), -10.4%.
With `Cc1occc(=O)c1O`, the Potency entry in assay [7], in [11], in assay [12] and in [10] was “inactive” in each case. In addition, the result in assay [13] was inactive. Besides, the activity change, negative = inhibition in assay [9] (at 57.5 µM (top of the series)) was 8.81% (inactive). Also, the max response worked out at 0.823% in assay [9] (setting [19]) and 13.2% in [9] (setting [20]).
On to `COc1cc2c(cc1OC)C1Cc3ccc(OC)c(OC)c3CN1CC2` (centres undefined), for which the Potency result in assay [14] and in assay [12] was “inactive” each time. Besides, the compound was classed as inactive in assay [13] and in assay [15]. Also, the activity change, negative = inhibition in [9] (at 57.5 µM (top of the series)) is 8.32% (inactive). Further, the max response was 12.8% in assay [9] (setting [19]) and 22.2% in assay [9] (setting [20]).
`O=C(/C=C/c1ccc(O)c(O)c1)OC(Cc1ccc(O)c(O)c1)C(=O)O` (centres undefined): the Potency entry in [11] and in assay [10] was “inactive” throughout. For the same compound, the result in assay [13] was inactive. The activity change, negative = inhibition in [9] (at 57.5 µM (top of the series)) was 6.07% (inactive) and 7.21% (inactive). For the same compound, the max response in assay [9] (setting [19]) is 10.1% and -5.16%; in assay [9] (setting [20]), 18.1% and 1.39%.
On to `Cc1nc2cnc(Nc3ccccc3)nc2n(C[C@H]2CCCO2)c1=O`, for which the values for the Potency in assay [1], in assay [5] and in assay [6] were > 11.4 µM (inactive), > 9.22 µM (inactive) and > 46 µM (inactive), respectively. In addition, the activity change, negative = inhibition is -11% (inactive) in assay [2], 9.56% (inactive) in [3] and -5.71% (inactive) in [9] (at 57.5 µM (top of the series)). Also, the activity, negative = inhibition in assay [4] was -15.1% (inactive). Also, the Potency result in [7], in assay [8] and in assay [14] was “inactive” in each case. Besides, the max response was -3% in assay [9] (setting [19]) and -12.3% in assay [9] (setting [20]).
In the case of `CN(C)CC/C=C1\c2ccccc2CSc2ccccc21`, the activity change, negative = inhibition in assay [2] was 28.4% [at 17.2 µM] (inactive); in assay [9] (at 25.7 µM (top of the series)) it was -6.7% (inactive). The Potency result in [16], in assay [7], in assay [8] and in assay [10] was “inactive” throughout. The activity, negative = inhibition in [4] was -0.2% [at 17.2 µM] (inactive); in [17] (parasite line A), 4.44% (inactive); in assay [17] (parasite line B), 2.26% (inactive). The Potency in assay [5] and in assay [6] was > 20.6 µM (inactive) throughout. The max response in assay [9] (setting [19]) was -12.7%; in assay [9] (setting [20]), -19.8%. The outcome in assay [15] was inactive.
As to `NC(Cc1c[nH]c2ccccc12)C(=O)O` (centres undefined), the Potency result in [14] and in [12] was “inactive” throughout. Further, the compound was classed as inactive in assay [13]. Also, in assay [9] (at 57.5 µM (top of the series)), the activity change, negative = inhibition was 9.94% (inactive). Besides, the max response in assay [9] (setting [19]) was found to be 25.9%; in assay [9] (setting [20]), 44.9%.
For the compound `COc1ncc2nc(-c3cccs3)c(=O)n(C)c2n1`, the Potency in assay [1] was > 11.4 µM (inactive); in [16], 2 µM (active); in [5], > 46 µM (inactive); in assay [6], > 46 µM (inactive); in assay [18], 2.51 µM (active). In addition, the activity change, negative = inhibition in assay [3] was 8.87% (inactive); in [9] (at 57.5 µM (top of the series)) it was 6% (inactive). The activity, negative = inhibition in assay [4] was 20.2% (inactive). Moreover, the Potency result in assay [7], in assay [8], in assay [14] and in assay [10] was “inactive” throughout. Moreover, the max response in assay [9] (setting [19]) was found to be 19.4%; in assay [9] (setting [20]) it was 24.1%.

These data come from PubChem BioAssay (NCATS).
